How the values were obtained:
Assay in all cases: DAPPL (digital affinity profiling via proximity ligation, sequencing); 10 mM Tris-HCl pH 7.5, 50 mM NaCl, 1 mM DTT, 4% glycerol, room temperature, 30 min; GST-TFs on glutathione beads, 16-mer random dsDNA library, 0.1% formaldehyde crosslink after washing; high values mean tight binding
[1] = molecular target: T1, FLI1 (Homo sapiens, UniProt Q01543 1-452); details: protein: recombinant; tags: N-terminal GST; dsDNA, one strand shown
T1 sequence: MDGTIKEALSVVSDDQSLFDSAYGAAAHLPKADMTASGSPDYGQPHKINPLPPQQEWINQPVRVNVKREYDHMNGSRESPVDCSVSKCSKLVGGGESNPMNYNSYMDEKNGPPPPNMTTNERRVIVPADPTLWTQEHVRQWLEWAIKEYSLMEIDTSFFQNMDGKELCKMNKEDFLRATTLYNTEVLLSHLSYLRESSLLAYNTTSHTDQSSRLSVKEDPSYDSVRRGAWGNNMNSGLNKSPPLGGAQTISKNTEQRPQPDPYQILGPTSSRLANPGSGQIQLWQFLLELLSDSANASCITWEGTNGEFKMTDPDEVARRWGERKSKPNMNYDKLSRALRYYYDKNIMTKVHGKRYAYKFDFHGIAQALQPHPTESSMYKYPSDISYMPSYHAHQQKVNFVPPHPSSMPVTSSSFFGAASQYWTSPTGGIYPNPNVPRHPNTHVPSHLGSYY
Procedure, shortened: (§1)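 Human transcription factors were made in yeast as GST fusions, captured on glutathione beads and barcoded with DNA. With a tag-only sample included, the pool was incubated with 200 nmole of a random double-stranded 16-mer DNA library in Tris/NaCl/DTT/glycerol buffer at room temperature for 30 min, then crosslinked with 0.1% formaldehyde after washing, ligated by proximity, amplified and sequenced. For binding signal, each hexamer's read frequency for a factor is divided by its frequency for the tag-only sample.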

[2] = molecular target: T2, GABPA (Homo sapiens, UniProt Q06546 1-454); details: protein: recombinant; tags: N-terminal GST; dsDNA, one strand shown
T2 sequence: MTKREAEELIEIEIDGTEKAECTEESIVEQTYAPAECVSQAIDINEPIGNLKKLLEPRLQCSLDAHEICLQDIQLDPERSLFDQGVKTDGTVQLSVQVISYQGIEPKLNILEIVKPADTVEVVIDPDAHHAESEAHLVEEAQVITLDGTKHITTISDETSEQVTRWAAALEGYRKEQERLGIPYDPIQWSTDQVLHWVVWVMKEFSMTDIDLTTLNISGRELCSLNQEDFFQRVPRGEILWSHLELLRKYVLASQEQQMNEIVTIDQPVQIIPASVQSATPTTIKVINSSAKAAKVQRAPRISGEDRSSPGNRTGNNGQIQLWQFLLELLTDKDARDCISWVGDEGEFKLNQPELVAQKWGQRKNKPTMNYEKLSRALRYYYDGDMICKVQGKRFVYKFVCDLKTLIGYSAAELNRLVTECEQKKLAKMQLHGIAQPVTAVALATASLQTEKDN
Procedure, shortened: as §1

[3] = molecular target: T3, ERG (Homo sapiens, UniProt P11308 1-479); details: protein: recombinant; tags: N-terminal GST; dsDNA, one strand shown
T3 sequence: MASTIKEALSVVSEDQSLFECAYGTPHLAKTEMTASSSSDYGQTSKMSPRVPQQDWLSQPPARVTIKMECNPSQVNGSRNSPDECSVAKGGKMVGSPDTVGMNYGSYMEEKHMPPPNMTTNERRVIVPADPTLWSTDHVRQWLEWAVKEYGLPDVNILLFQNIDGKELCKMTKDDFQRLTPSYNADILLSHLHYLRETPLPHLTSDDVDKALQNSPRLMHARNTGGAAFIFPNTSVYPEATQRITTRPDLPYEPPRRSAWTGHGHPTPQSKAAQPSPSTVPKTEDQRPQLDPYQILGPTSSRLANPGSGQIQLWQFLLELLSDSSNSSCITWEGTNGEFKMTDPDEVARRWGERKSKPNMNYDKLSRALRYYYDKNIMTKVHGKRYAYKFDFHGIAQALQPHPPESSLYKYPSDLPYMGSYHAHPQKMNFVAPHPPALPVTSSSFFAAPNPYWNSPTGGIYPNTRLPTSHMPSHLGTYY
Procedure, shortened: as §1

[4] = molecular target: SPI1 (Homo sapiens, UniProt P17947 1-270); details: protein: recombinant; tags: N-terminal GST; dsDNA, one strand shown
Procedure, shortened: as §1

[5] = molecular target: SPIB (Homo sapiens, UniProt Q01892 1-262); details: protein: recombinant; tags: N-terminal GST; dsDNA, one strand shown
Chain of SPIB (Q01892 whole entry): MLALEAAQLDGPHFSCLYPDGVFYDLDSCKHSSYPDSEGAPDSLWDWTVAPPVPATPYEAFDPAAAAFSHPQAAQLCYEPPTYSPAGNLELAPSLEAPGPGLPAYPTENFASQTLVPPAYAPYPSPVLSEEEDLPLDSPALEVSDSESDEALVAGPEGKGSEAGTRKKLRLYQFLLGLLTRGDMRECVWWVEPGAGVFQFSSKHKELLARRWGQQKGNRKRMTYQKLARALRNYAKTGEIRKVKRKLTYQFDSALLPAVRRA
Procedure, shortened: as §1

[6] = molecular target: T4, ELK3 (Homo sapiens, UniProt P41970 1-407); details: protein: recombinant; tags: N-terminal GST; dsDNA, one strand shown
T4 sequence: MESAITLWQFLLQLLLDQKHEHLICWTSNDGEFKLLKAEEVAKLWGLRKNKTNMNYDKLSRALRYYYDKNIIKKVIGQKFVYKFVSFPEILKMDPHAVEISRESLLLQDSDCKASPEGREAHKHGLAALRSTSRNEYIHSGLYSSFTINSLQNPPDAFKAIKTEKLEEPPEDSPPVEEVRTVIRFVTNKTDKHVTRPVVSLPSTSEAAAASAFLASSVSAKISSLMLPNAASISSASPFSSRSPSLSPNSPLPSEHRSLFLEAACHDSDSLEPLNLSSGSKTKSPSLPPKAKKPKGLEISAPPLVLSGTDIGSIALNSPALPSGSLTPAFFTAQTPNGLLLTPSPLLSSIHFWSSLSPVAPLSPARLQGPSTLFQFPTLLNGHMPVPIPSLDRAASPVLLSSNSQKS
Procedure, shortened: as §1

[7] = molecular target: ETV5 (Homo sapiens, UniProt P41161 1-510); details: protein: recombinant; tags: N-terminal GST; dsDNA, one strand shown
Chain of ETV5 (P41161 whole entry): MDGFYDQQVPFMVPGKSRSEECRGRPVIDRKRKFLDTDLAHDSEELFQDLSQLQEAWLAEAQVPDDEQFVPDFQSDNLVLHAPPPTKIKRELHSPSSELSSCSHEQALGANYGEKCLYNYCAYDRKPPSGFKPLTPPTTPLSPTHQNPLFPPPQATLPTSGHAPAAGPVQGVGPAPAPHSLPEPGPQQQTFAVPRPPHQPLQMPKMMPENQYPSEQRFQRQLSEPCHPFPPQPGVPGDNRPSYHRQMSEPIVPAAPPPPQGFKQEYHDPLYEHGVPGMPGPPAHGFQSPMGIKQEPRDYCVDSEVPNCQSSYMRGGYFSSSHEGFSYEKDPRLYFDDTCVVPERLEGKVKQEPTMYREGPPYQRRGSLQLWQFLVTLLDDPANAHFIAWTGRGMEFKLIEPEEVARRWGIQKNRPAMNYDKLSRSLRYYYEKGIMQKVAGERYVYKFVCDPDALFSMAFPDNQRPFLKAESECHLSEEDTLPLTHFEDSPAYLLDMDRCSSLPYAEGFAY
Procedure, shortened: as §1

[8] = molecular target: HSF1 (Homo sapiens, UniProt Q00613 1-529); details: protein: recombinant; tags: N-terminal GST; chain copies: 3; dsDNA, one strand shown
Chain of HSF1 (Q00613 whole entry): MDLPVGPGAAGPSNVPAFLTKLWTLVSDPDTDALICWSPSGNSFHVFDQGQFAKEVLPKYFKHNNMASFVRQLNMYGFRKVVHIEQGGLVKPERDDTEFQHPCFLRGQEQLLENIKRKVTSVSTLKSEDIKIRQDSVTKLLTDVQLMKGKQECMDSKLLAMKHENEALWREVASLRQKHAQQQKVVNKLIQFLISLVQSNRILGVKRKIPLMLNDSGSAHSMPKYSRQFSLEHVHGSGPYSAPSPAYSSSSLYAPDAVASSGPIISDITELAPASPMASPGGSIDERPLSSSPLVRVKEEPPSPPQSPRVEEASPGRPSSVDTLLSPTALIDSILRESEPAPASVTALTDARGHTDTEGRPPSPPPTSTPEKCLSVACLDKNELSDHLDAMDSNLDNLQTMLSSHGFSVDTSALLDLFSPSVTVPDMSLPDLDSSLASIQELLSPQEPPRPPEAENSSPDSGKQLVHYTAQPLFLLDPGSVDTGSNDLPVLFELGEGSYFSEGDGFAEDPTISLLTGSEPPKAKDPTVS
Procedure, shortened: as §1

[9] = molecular target: T5, SPIC (Homo sapiens, UniProt Q8N5J4 1-248); details: protein: recombinant; tags: N-terminal GST; dsDNA, one strand shown
T5 sequence: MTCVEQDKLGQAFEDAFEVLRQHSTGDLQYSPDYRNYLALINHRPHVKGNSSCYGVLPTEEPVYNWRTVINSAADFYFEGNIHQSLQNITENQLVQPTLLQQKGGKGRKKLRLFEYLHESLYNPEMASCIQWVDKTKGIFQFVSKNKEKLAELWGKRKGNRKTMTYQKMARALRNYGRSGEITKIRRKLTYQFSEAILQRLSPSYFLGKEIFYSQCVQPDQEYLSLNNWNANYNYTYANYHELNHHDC
Procedure, shortened: as §1

[10] = molecular target: ELF4 (Homo sapiens, UniProt Q99607 1-663); details: protein: recombinant; tags: N-terminal GST; dsDNA, one strand shown
Chain of ELF4 (Q99607 whole entry): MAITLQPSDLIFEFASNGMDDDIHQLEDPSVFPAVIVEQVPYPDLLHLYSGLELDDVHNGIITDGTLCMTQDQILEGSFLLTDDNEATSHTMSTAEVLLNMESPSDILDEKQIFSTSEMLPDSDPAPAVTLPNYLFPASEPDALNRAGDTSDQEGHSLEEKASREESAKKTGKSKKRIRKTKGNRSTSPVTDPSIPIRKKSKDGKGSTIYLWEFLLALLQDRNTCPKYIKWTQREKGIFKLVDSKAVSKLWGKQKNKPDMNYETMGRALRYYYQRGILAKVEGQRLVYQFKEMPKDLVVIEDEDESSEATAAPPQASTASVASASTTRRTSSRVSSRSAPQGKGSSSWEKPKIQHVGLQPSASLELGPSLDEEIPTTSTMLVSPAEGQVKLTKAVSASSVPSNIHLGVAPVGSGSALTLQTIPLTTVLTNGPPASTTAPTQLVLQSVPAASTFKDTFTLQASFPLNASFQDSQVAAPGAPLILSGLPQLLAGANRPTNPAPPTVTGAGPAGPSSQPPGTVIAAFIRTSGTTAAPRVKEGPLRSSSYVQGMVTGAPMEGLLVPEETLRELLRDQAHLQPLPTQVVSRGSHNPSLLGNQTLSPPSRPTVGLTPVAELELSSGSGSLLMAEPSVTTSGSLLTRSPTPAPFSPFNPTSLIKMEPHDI
Procedure, shortened: as §1

[11] = molecular target: T6, ELK4 (Homo sapiens, UniProt P28324-2 1-405); details: protein: recombinant; tags: N-terminal GST; dsDNA, one strand shown
T6 sequence: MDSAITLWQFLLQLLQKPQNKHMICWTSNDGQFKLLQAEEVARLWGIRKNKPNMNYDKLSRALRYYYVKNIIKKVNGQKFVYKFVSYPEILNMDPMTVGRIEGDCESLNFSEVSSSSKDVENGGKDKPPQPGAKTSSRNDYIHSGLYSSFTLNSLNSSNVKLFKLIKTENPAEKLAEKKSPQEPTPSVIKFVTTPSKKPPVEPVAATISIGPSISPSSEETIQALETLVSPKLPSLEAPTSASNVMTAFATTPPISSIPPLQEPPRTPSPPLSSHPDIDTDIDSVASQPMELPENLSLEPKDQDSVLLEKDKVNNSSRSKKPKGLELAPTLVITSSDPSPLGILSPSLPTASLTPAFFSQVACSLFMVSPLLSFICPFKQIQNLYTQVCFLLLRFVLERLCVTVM
Procedure, shortened: as §1

[12] = molecular target: T7, ETV2 (Homo sapiens, UniProt O00321 1-342); details: protein: recombinant; tags: N-terminal GST; dsDNA, one strand shown
T7 sequence: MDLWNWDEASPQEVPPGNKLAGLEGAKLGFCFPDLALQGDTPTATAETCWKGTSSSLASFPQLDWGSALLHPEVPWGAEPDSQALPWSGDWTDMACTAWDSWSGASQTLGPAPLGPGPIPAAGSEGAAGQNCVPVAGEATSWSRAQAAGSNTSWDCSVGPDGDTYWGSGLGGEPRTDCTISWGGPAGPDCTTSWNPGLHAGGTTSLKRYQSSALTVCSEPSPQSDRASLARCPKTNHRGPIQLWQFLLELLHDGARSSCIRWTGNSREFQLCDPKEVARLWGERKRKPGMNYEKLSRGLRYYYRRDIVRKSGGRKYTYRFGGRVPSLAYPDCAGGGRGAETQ
Procedure, shortened: as §1

[13] = molecular target: T8, ELF3 (Homo sapiens, UniProt P78545 1-371); details: protein: recombinant; tags: N-terminal GST; dsDNA, one strand shown
T8 sequence: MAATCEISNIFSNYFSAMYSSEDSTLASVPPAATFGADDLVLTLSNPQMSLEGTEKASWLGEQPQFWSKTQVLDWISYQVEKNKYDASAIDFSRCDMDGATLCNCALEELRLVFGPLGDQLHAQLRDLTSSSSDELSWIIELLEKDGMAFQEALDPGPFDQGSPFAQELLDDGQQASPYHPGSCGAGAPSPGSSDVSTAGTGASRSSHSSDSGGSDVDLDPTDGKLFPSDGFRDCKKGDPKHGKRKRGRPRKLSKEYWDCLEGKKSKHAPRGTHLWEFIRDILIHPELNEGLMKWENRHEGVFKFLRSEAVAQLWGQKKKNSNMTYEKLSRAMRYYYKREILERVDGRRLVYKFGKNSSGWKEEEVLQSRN
Procedure, shortened: as §1

[14] = molecular target: CRX (Homo sapiens, UniProt O43186 1-299); details: protein: recombinant; tags: N-terminal GST; dsDNA, one strand shown
Chain of CRX (O43186 whole entry): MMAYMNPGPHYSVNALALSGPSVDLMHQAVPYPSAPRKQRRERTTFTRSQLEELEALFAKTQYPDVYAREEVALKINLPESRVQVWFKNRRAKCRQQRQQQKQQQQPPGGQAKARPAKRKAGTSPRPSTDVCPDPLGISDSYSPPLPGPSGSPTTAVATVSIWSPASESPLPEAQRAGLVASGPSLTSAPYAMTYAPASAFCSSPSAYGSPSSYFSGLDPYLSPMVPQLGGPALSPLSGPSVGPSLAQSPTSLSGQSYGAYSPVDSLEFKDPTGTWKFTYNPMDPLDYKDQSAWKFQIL
Procedure, shortened: as §1

[15] = molecular target: ELF1 (Homo sapiens, UniProt P32519 1-619); details: protein: recombinant; tags: N-terminal GST; dsDNA, one strand shown
Chain of ELF1 (P32519 whole entry): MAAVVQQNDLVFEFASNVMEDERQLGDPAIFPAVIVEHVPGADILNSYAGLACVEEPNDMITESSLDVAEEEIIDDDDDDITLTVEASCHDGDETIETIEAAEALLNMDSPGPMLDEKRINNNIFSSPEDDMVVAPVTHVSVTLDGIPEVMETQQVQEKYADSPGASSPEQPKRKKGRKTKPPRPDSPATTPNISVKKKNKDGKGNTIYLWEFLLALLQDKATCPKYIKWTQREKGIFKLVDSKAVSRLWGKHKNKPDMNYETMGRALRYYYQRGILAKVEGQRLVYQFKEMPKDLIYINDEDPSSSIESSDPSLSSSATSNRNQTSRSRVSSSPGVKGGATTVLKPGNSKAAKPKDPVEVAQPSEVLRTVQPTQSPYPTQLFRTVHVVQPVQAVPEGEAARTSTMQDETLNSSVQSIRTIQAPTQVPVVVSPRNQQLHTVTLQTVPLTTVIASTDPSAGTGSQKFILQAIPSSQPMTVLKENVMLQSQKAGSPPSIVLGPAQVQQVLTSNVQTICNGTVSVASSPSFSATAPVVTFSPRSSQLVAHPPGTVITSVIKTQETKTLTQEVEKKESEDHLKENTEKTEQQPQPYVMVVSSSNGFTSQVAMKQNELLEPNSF
Procedure, shortened: as §1

[16] = molecular target: T9, EHF (Homo sapiens, UniProt Q9NZC4 1-300); details: protein: recombinant; tags: N-terminal GST; dsDNA, one strand shown
T9 sequence: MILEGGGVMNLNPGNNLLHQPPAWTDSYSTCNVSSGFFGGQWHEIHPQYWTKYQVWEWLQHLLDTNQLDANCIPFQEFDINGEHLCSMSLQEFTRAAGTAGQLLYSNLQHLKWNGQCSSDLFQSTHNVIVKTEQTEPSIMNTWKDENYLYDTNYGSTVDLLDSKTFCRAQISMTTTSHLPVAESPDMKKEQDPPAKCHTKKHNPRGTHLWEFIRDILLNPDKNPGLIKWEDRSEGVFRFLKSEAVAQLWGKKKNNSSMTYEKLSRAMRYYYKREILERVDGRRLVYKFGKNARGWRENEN
Procedure, shortened: as §1

[17] = molecular target: T10, FEV (Homo sapiens, UniProt Q99581 1-238); details: protein: recombinant; tags: N-terminal GST; dsDNA, one strand shown
T10 sequence: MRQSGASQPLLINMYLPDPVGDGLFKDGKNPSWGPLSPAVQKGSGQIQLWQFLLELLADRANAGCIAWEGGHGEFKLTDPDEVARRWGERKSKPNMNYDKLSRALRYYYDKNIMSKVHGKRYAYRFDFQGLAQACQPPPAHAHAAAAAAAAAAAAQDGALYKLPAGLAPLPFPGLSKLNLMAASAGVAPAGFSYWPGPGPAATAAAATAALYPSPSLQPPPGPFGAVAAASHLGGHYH
Procedure, shortened: as §1

[18] = molecular target: ETV1 (Homo sapiens, UniProt P50549 1-477); details: protein: recombinant; tags: N-terminal GST; dsDNA, one strand shown
Chain of ETV1 (P50549 whole entry): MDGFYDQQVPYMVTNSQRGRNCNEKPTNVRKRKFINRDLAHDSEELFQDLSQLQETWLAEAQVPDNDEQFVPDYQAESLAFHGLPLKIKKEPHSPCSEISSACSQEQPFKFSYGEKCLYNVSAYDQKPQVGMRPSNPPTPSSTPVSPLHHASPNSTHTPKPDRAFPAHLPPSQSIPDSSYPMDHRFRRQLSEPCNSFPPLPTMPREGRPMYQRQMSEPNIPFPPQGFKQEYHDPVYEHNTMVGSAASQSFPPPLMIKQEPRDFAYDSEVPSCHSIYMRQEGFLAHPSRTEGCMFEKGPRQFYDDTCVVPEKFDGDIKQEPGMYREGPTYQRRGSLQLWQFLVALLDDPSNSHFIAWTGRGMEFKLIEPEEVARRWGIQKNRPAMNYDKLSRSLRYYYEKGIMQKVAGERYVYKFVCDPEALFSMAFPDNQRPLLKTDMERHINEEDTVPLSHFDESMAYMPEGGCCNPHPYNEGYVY
Procedure, shortened: as §1

Sequence	binding signal [1]	binding signal [2]	binding signal [3]	binding signal [4]	binding signal [5]	binding signal [6]	binding signal [7]	binding signal [8]	binding signal [9]	binding signal [10]	binding signal [11]	binding signal [12]	binding signal [13]	binding signal [14]	binding signal [15]	binding signal [16]	binding signal [17]	binding signal [18]
GTTAAA	1.03 fold enrichment (6-mer frequency, TF over GST control)	1.01 fold enrichment (6-mer frequency, TF over GST control)	1.03 fold enrichment (6-mer frequency, TF over GST control)	1.08 fold enrichment (6-mer frequency, TF over GST control)	1.07 fold enrichment (6-mer frequency, TF over GST control)	1.01 fold enrichment (6-mer frequency, TF over GST control)	1.02 fold enrichment (6-mer frequency, TF over GST control)	1.01 fold enrichment (6-mer frequency, TF over GST control)	1.17 fold enrichment (6-mer frequency, TF over GST control)	1.07 fold enrichment (6-mer frequency, TF over GST control)	1.04 fold enrichment (6-mer frequency, TF over GST control)	1.11 fold enrichment (6-mer frequency, TF over GST control)	1.29 fold enrichment (6-mer frequency, TF over GST control)	1.27 fold enrichment (6-mer frequency, TF over GST control)	–	–	–	–
CGAAAT	1.05 fold enrichment (6-mer frequency, TF over GST control)	–	1.02 fold enrichment (6-mer frequency, TF over GST control)	1.09 fold enrichment (6-mer frequency, TF over GST control)	1.07 fold enrichment (6-mer frequency, TF over GST control)	–	1 fold enrichment (6-mer frequency, TF over GST control)	1.4 fold enrichment (6-mer frequency, TF over GST control)	1.01 fold enrichment (6-mer frequency, TF over GST control)	1.01 fold enrichment (6-mer frequency, TF over GST control)	1.18 fold enrichment (6-mer frequency, TF over GST control)	1.06 fold enrichment (6-mer frequency, TF over GST control)	–	1.07 fold enrichment (6-mer frequency, TF over GST control)	1.01 fold enrichment (6-mer frequency, TF over GST control)	1.07 fold enrichment (6-mer frequency, TF over GST control)	1 fold enrichment (6-mer frequency, TF over GST control)	1.02 fold enrichment (6-mer frequency, TF over GST control)
TACTGG	1.08 fold enrichment (6-mer frequency, TF over GST control)	1.19 fold enrichment (6-mer frequency, TF over GST control)	1.13 fold enrichment (6-mer frequency, TF over GST control)	1.08 fold enrichment (6-mer frequency, TF over GST control)	1.05 fold enrichment (6-mer frequency, TF over GST control)	1.07 fold enrichment (6-mer frequency, TF over GST control)	1.1 fold enrichment (6-mer frequency, TF over GST control)	1.49 fold enrichment (6-mer frequency, TF over GST control)	1.22 fold enrichment (6-mer frequency, TF over GST control)	1.19 fold enrichment (6-mer frequency, TF over GST control)	1.15 fold enrichment (6-mer frequency, TF over GST control)	1.3 fold enrichment (6-mer frequency, TF over GST control)	1.17 fold enrichment (6-mer frequency, TF over GST control)	1.35 fold enrichment (6-mer frequency, TF over GST control)	1.13 fold enrichment (6-mer frequency, TF over GST control)	–	1.01 fold enrichment (6-mer frequency, TF over GST control)	–

Reference: article PMC7862700, “An all-to-all approach to the identification of sequence-specific readers for epigenetic DNA modifications on cytosine”
